NALP1 yeast inh: NALP1 inhibition. S. cerevisiae NALP1/ASC/caspase-1 growth, X-gal OD620, 72 h. inhibition, % at 10 µM. hit rate 0.61% among 280,000. AID 2071; in the data active means inhibition mostly above about 24%, no sharp cut-off; inactive means mostly below about 32%
tim23-1 inh: tim23-1 yeast growth inhibition; S. cerevisiae tim23-1 growth, BacTiter-Glo luminescence, 24 h; inhibition, % at 20 µM; hit rate 1.3% among 330,000;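 active means growth inhibition of the mutant yeast at or above 50%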;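 further: temperature-sensitive mutant grown at 25 °C; plate controls were DMSO-treated mutant yeast for no effect and medium wells lacking yeast for full effect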
V-ATPase pH: regulators of yeast V-ATPase proton transport; S. cerevisiae, pHLuorin cytosolic pH fluorescence; response, % at 10 µM; hit rate 0.37% among 350,000; AID 504577; in the data active means response mostly above about 7.3%, no sharp cut-off; inactive means mostly below about 5.4%; further: actives read high
NLRP3 yeast inh: NALP3 inhibition in yeast | Yeast reconstituted NLRP3/ASC/caspase-1, beta-gal luminescence, 24 h | inhibition, % at 10 µM | hit rate 0.39% among 330,000 | AID 2825;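 active means inhibition of 50% or more; inactive means inhibition below 50%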;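 further: plate controls were induced DMSO wells for no effect and uninduced yeast grown without galactose for full effect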
TIM10 inh: TIM10 yeast growth inhibition; AID 463195; inhibition, % at 10 µM; hit rate 1.4% among 330,000; S. cerevisiae TIM10 strain growth, BacTiter-Glo luminescence, 24 h;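 active means inhibition of 40% or more at the single tested concentration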;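 further: wild-type TIM10 isogenic control strain grown at permissive 25 °C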
tim10-1 inh: growth inhibitors of tim10-1 mutant yeast. S. cerevisiae tim10-1 ts strain growth, BacTiter-Glo, 24 h. inhibition, % at 20 µM. hit rate 2.2% among 330,000. AID 463190;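 active means inhibition of at least 40%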;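 further: mutant grown at 25 °C; 0% = DMSO wells with yeast and 100% = wells holding no yeast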
tim23-1 conf: tim23-1 yeast growth inhibition, confirmed; S. cerevisiae tim23-1 growth, BacTiter-Glo luminescence, 24 h; AID 463218; shares compounds with tim23-1 inh; inhibition, % at 20 µM; hit rate 83% among 4,400;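 active means inhibition above about 39% in either of two replicate wells at 20 µM, limit read from the data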;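 further: temperature-sensitive tim23-1 mutant grown at 25 °C; 0% = DMSO wells with yeast and 100% = medium wells without yeast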
Starred values were filed as active, the others as inactive; x = not tested or not shown. The list is not random: actives were taken first. Their share in the collection is about 4.2%.

SMILES	NALP1 yeast inh	tim23-1 inh	V-ATPase pH	NLRP3 yeast inh	TIM10 inh	tim10-1 inh	tim23-1 conf
COc1ccc(CC(=O)Nc2cccnc2)cc1	17.8	11.8	7.6	10.8	-2.5	-1.3	x
CC1=CC(C)(C)N(C(=O)CN2C(=O)CCC2=O)c2ccc(C)cc21	5.7	23.0	0.0	17.7	-2.0	9.6	x
O=C(NCC(=O)N(c1cccnc1)C(C(=O)NC1CCCC1)c1ccc(F)cc1)c1ccco1 (stereo not drawn)	13.1	-4.0	x	14.7	-4.1	-11.4	x
CCn1c(SCC(=O)Nc2oc(C)c3c(C)n[nH]c(=O)c23)nc2sc(C)c(C)c2c1=O	x	55.3*	0.8	5.2	29.1	30.3	7.5
CCOC(=O)c1c(NC(=O)COc2cccc3c2CCN(C)C3=O)sc2c1CCC2	15.0	-0.7	0.2	10.4	1.2	4.2	x
O=C1OC(c2ccccc2)=N/C1=C\C=C\c1ccco1	3.6	82.0*	-4.2	26.4	31.1	32.5	80.8*
CC(C)NC(=O)Nc1cccc2c1O[C@H](CN(C)C(=O)NC(C)C)[C@@H](C)CN([C@H](C)CO)C2=O	x	2.1	0.3	2.6	1.9	-13.5	x
Cc1cccc(NC(=S)NC(=O)/C=C/c2ccco2)n1	25.9	57.0*	3.6	10.3	21.2	22.7	40.2*
O=C(c1ccco1)N1CCN(C(=O)c2ccc(-c3ccc(Cl)cc3)o2)CC1	x	51.4*	-5.5	7.7	17.6	2.3	40.4*
Cn1cnnc1SCC(=O)Nc1ccc(Cl)c(S(=O)(=O)N2CCOCC2)c1	11.0	-2.8	-2.8	10.7	9.0	-9.7	x
Cc1ccccc1C(=O)Oc1cccc2c(O)cccc12	26.9	72.4*	-0.1	22.6	30.2	27.9	49.1*
O=C(Nc1ccc(S(=O)(=O)N2CCCC2)cc1)c1ccc(F)cc1	x	x	4.5	x	x	x	x
O=[N+]([O-])c1ccccc1/C=N/n1c(C2CCCCC2)n[nH]c1=S	2.7	59.3*	-1.8	19.8	37.0	39.8	48.5*
O=C(/C=C/c1cccnc1)c1ccccc1O	-3.8	51.5*	5.4	10.4	-4.1	35.8	50.5*
COc1ccc(CCN2C(=O)CSC2=Nc2ccc(C(C)C)cc2)cc1OC	-6.4	11.4	0.2	18.0	13.5	22.4	x
CCOC(=O)C(C#N)=C1CCC=C(C)C1	x	x	1.6	x	x	x	x
Cc1ccc(O)c(C(=O)c2cnn(C(=O)Cc3csc(C)n3)c2)c1	-2.0	59.3*	-1.8	11.2	21.2	37.4	57.0*
O=C(c1cc(Cl)nc2ccccc12)N1CCN(S(=O)(=O)c2cccc(F)c2)CC1	x	15.4	-3.0	4.3	10.4	0.8	x
O=C(N/N=C/C(Br)=C/c1ccccc1)c1ccccc1F	24.0	69.0*	-4.6	27.7	37.2	-0.3	51.1*
COc1cc(Cl)c(C)cc1NC(=O)CC1SC(N2CCOCC2)=NC1=O (stereo not drawn)	x	-16.1	1.8	0.8	0.9	3.6	x
COc1ccccc1CN1C[C@@H]2C[C@@H](c3cccc(C)c3)N3CCC[C@@]23C1=O	5.2	28.3	-1.1	12.8	-6.4	11.4	x
Cc1cccc(OCCN2C(=O)C(=O)c3cc(C)ccc32)c1	-7.6	50.8*	-2.2	0.0	11.8	10.6	48.6*
COc1ccc2cc3cc(C(=O)N4CCCCC4C)oc3nc2c1 (stereo not drawn)	-6.3	50.4*	-4.8	8.9	24.3	24.5	59.0*
c1ccc(-c2nc(NCc3cccs3)c3ccccc3n2)cc1	12.6	51.1*	0.4	13.4	27.6	-4.4	46.2*
N=C1/C(=C\c2coc3ccccc3c2=O)C(=O)N=C2SC(c3ccncc3)=NN12	x	53.5*	-2.3	13.3	34.6	22.0	5.8
SMILES	NALP1 yeast inh	tim23-1 inh	V-ATPase pH	NLRP3 yeast inh	TIM10 inh	tim10-1 inh	tim23-1 conf
CCN(CC)CCOC(=O)c1ccc(NC(=O)C2(c3ccccc3)CCCC2)cc1	4.4	95.2*	1.2	1.9	10.0	-0.2	4.8
O=C1CCCN1CC(O)CS(=O)(=O)Cc1ccc(Cl)c(Cl)c1 (stereo not drawn)	3.6	0.4	1.4	11.4	-3.0	-9.5	x
Cc1ccc(S(=O)(=O)NC23CC4CC(CC(C4)C2)C3)cc1	x	50.5*	-3.2	21.1	22.2	14.8	52.1*
Cc1ccc2occ(/C=N/NC(=O)c3ccncc3)c(=O)c2c1	11.4	51.1*	0.8	20.6	3.4	10.9	50.5*
O=C(N/N=C/C(Cl)=C/c1ccccc1)c1ccccc1F	22.0	50.9*	-0.7	42.0	4.4	20.7	27.1
N#Cc1c(NC(=O)c2ccc([N+](=O)[O-])o2)sc2c1CCC2	15.7	57.7*	-0.9	13.9	37.9	36.5	69.0*
O=C(Nc1ccc(C(=O)Oc2ccccc2)c(O)c1)c1ccccc1	13.8	0.5	-0.4	21.7	-3.4	-11.7	x
COc1ccc(CC(=O)O/N=C(\N)Cc2ccc(OC)c(OC)c2)cc1	13.5	6.5	-3.5	0.4	6.3	11.0	x
Cc1cc(C)cc(OCC(=O)N/N=C/c2ccc([N+](=O)[O-])o2)c1	-0.7	51.8*	2.1	21.2	33.2	33.5	37.7
Oc1ccc(Cl)cc1CNCc1ccc(F)c(F)c1	x	52.9*	-3.8	35.1	11.8	5.5	37.2
COc1cc(CCC(=O)OCC(=O)Nc2cc(S(=O)(=O)N3CCOCC3)ccc2Cl)cc(OC)c1OC	x	x	-3.4	x	x	x	x
NCCNc1ccc(C(=O)N2c3ccccc3Sc3ccccc32)cc1[N+](=O)[O-]	12.8	18.8	-0.4	18.7	-1.0	16.8	x
Cc1ccoc1C(=O)Nc1ccc2ccccc2c1	23.0	54.2*	1.3	30.6	29.3	30.6	50.2*
Cc1ccc(OC(=O)c2cccc([N+](=O)[O-])c2)c(-n2nc3ccccc3n2)c1	20.3	-3.7	-2.9	-9.2	-14.9	25.0	x
COc1ccccc1N1CCN(C(=O)c2cc3ccccc3[nH]2)CC1	-2.0	52.4*	3.2	0.5	24.3	25.7	48.3*
CC(=O)Nc1nccc(-c2cc(-c3ccccc3)no2)n1	8.1	1.7	x	20.3	8.4	-5.6	x
CC1=NOC(=O)/C1=C\c1ccc(-c2cccc(Cl)c2)o1	8.1	56.6*	10.6	4.5	31.8	15.9	68.8*
Nc1ccc(Sc2cnn(-c3ccccc3)c(=O)c2Cl)cc1	11.6	50.4*	0.1	30.6	18.7	16.6	28.7
COCCOC(=O)/C(=C\c1cc(C(C)(C)C)c(O)c(C(C)(C)C)c1)C(C)=O	1.7	59.5*	4.5	5.1	33.0	35.7	58.4*
O=C(NCC1CCCO1)C(c1cccs1)N(Cc1ccccc1)C(=O)c1ccc(-c2ccccc2)[nH]1 (stereo not drawn)	17.1	26.7	0.8	12.5	33.3	25.9	x
COc1cccc(C(C)=C2SC(=S)NC2=O)c1	x	x	-0.2	x	x	x	x
COCc1cc(S(=O)c2ccc(Cl)cc2)nc(C)n1 (stereo not drawn)	25.1	x	2.7	x	x	x	x
